Reference: PubChem BioAssay AID1508600 (Functional Genomics Laboratory (NCATS/FGL), 2020)
In all, about 53,000 sequences went through this assay and about 3,700 (7%) were called active. Many of the other results were omitted from the sample, so actives are more common in it than they were. Values without a mark were called inactive.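 Rule for the calls: active = gene knockdowns whose robust z-score for IL-1 alpha signal is at least 2 or at most -2, so actives lie on both sides; inactive = the rest.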

Assay: Components of the Cytosolic LPS Sensing Pathway: Gene Identification via Genome-wide siRNA Screen;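 note: robust z of the log signal after scaling to non-targeting control siRNA wells of the plate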
Details: RAW264.7 macrophages, IL-1a HTRF, actives lie on both sides, screened at 100 nM (by protocol), cells primed 5 h with Pam3CSK4 first
Method in brief: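 Supernatant IL-1a by HTRF from RAW264.7 cells primed with Pam3CSK4 (5 hours) and transfected with LipidA (24 hour) after 48h siRNA knockdown at 100 nM; cell viability checked with CellTiter-Glo.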

Row | Sequence | z-score
1 | GCCAACCUCUGUGUGUAUUTT against Olfr1263 | 0.799
2 | AUUGCAUUGUAUUCACUUGTT against Psg22 | 0.777
3 | GGGUUUGUUAAGUCCUGUGTT against Gsdmc | -2.09 (active)
4 | GCAGUUUUGGGCAAUACCUTT against Olfr358 | 1.22
5 | GGAUGAUCGGCACUAUAACTT against Otulin | 1.81
6 | CCUCAUUGUGUCGUCUUACTT against Zer1 | -0.421
7 | GGACUGAGAGGGAUGGUAATT against A530016L24Rik | 0.293
8 | GCUCGAGAAGAGUUUGUUATT against 1700030J22Rik | 0.933
9 | GCUUCCUACAAUUAAUUCATT against Thap12 | 0.614
10 | GGUCUACGACCGAUGUUCUTT against 9530003J23Rik | 0.729
11 | GGAUUCAAACAAUGAGCUCTT against Fam126b | 0.9
12 | CCUACUAACAACAAGAGCATT against Pcdhga5 | 0.021
13 | GGUGGUUACACAAGGAACATT against Phgdh | -0.314
14 | GGCUGUCUUCAUCUUAGAUTT against Copz2 | -2.61 (active)
15 | GGAUCUCUUAGGUAUCUUATT against Nlrp14 | 1.45
16 | CCCGGGUUGGGUGUACAUUTT against Sds | 3.62 (active)
17 | GGGUGUGGCUGACUUUGAUTT against Otof | -0.429
18 | CGGAAUCAUACAUUGGUUCTT against Zfp217 | 1.22
19 | CCAAAGUUCCCUUAGCCAUTT against Cntrob | 0.12
20 | GGAAACGAUGAAGAACAAATT against 4933427D06Rik | -0.714
21 | GCCAUUAAUCUCACAUGUATT against Crebrf | 1.39
22 | GCAGGAACACUGGUUUGAATT against Otud5 | -0.653

Row | Sequence | z-score
23 | GGAGAAAGUUGAACGUAUUTT against Cct2 | -2.58 (active)
24 | GGAAGAUCCUCGAUAGUCATT against Rgs7 | 1.2
25 | GGAUGAGGACACCAUUGAUTT against Sumo3 | 0.723
26 | GGAUUCGCCUUUUCUACCGTT against Hoxb2 | 0.929
27 | GGAGUGUUUUACCUCUUUCTT against Nudt13 | 0.911
28 | GAGGGAUAUGUGAAGCCUCTT against Mospd3 | -0.806
29 | GGAAUUCACAGAUACCGUGTT against Guca1a | 0.93
30 | GUGAACAACAUCCAAGCGATT against Dhrs7c | 0.183
31 | GGAGAUCCUCAAGGAGCAGTT against Park7 | 2.02 (active)
32 | CCGCUACCAGAUAAACUCGTT against BC053393 | 0.984
33 | GCAGCUCCUUUAUACCCACTT against Mxra7 | -1.25
34 | GGCAGAAUAUACUUGCCCUTT against Uevld | -0.156
35 | GGGUUGUUGAGACUUCCACTT against Hmbs | 2.79 (active)
36 | GCAAUUCCACGUAUGGAUUTT against Olfr652 | 0.336
37 | GGACAGUGUCUAGAUAUUGTT against Fbln5 | -1.18
38 | GGUGUUGAACAAGUGCGACTT against Tescl | -0.987
39 | GGUUAUCGCAUUUGGUGGUTT against Olfr1511 | 0.104
40 | GCACUGUUUGUGCAAACAATT against C130071C03Rik | -2.22 (active)
41 | GGUCAGUGGAGCUCUCUAUTT against Fam234a | 1.43
42 | CGGUAUUUCAUCCUGGAUATT against Plekha1 | 0.403
43 | GGACGGUCUUGCCUUCUUCTT against Fam222a | 0.901
44 | GCACUGUGAGUGGAUACUUTT against Slc5a3 | 0.13

Row | Sequence | z-score
45 | GGACUCCAACCACACUAUCTT against Rab4b | 0.847
46 | GGAGAAGAGAAUAGAAGAATT against Ren1 | -0.0528
47 | GGAAAAAGCGGAAAUUCAGTT against Pgbd5 | -0.276
48 | CCUACUGUCUAAGAAUACATT against Olfr1138 | -1.65
49 | CCUCUUAGCUAGAUCUUACTT against Smu1 | -2.41 (active)
50 | GGUGGAAGCACUCAAUAAGTT against Pik3cb | -1.24
51 | GGAAGAUCAGCCAUACUAGTT against Klrb1f | 2.12 (active)
52 | GGAGGACGUGAACUUUGACTT against Stk32c | 0.648
53 | GUCCAGAGUGACCACAUUUTT against Pemt | -0.471
54 | GGAAGAUGGAGAUCAGACGTT against Foxd4 | -0.498
55 | GGUGAAACCUGUCAUUCACTT against Dcdc2a | -0.405
56 | GGACCUUGUACCCAUUCCUTT against Prr5 | 1.01
57 | GCUUUUCCGUGAUCAUACATT against Tex14 | 0.0691
58 | GGAUGAUAAAGACAAAGUATT against Ppm1g | -0.921
59 | GGCUUUUGUCAAACAGCAUTT against Ins1 | -2.9 (active)
60 | GGCGGGUUUGCUGAAUAACTT against Lrrc26 | 2.43 (active)
61 | GCUACAGCUAUAUCGCUAUTT against Cnot8 | 0.625
62 | GGUUUCCAGUUAUCUUAAUTT against Glipr1l2 | 1.46
63 | GGUCAAAGUCUAGGAGUUUTT against Spp1 | 2.56 (active)
64 | CCUAUCUUGUCCGGUUUACTT against Cyb5rl | 3.99 (active)
65 | GGAGAUCUCCAUCAUCACCTT against Usp50 | -1.52
66 | CCCUCAUAACUAAUGCUGUTT against Pip5kl1 | -0.276

Row | Sequence | z-score
67 | AUGUCAGCGGCCCUAGAUGTT against Adam34l | -2.09 (active)
68 | GGAGUUCAUUCUGGAUAUCTT against Matn2 | 1.24
69 | GGGUUCAUAUGUUUUGGAUTT against C130050O18Rik | 1.38
70 | GCUAAAAAUGGUUGUGUGATT against Six3os1 | -1.62
71 | GGAAGAUGAACAUCAAACATT against Dglucy | 0.855
72 | GGUAAUUGAGCUGAGUUCUTT against Rad54l2 | 0.479
73 | GGGCAAUUUGGAGCUUACCTT against Erbb2 | -0.952
74 | GGAAACUGGUGCUACAUUATT against Usp10 | 0.747
75 | GGGACACUUUCACUUGUUCTT against Rmnd5a | 0.159
76 | CCUCAAAAUGGCUAUGGACTT against 1520401A03Rik | 0.587
77 | GGAACAAGAAGAAGAAAAATT against Slco3a1 | -1.03
78 | GGUGGAAGACUUCAGUGAATT against Clgn | 0.384
79 | CCUGUGAAAUACCAGCGUGTT against Rsl24d1 | 2.05 (active)
80 | CCAGAAUACUGGGAUACAATT against B4galnt3 | -0.577
81 | GCCAGGAUCCAUCAAUUCCTT against Olfr376 | -1.84
82 | GGAUCGUAGAACACCCUUCTT against Robo2 | -0.00164
83 | GGAAUUCAUACCCUUGUUGTT against B3gnt5 | -0.486
84 | GGCCUUGAAGGAGUAUGAGTT against Atp2a3 | -2.62 (active)
85 | GGUCAUGGAAGAAGCAAAGTT against Sltm | 2.08 (active)
86 | GGGACCAUUCUGAAGAUGATT against Acot7 | -1.76
87 | CCUUGUAAGUGAGAUCCGATT against Olfr118 | 1.38
88 | GGUACCGGAGUCUGAAACATT against Drp2 | -2.53 (active)

Row | Sequence | z-score
89 | GGUCGUCUGAUUUUUGAUATT against Atp1a1 | 0.391
90 | GGCUUUGACAAUCUUUAAGTT against Ergic1 | -0.687
91 | GGAUGUGCUGACCUUACAGTT against Gaa | 2.35 (active)
92 | GGUGGAAUUAUGCAUGCUATT against Olfr1094 | 1.45
93 | GGCUUGGUGAGCUACCUACTT against Wdr62 | -0.839
94 | GGAAAAGGCCAUGAAUAUATT against Mmel1 | 0.176
95 | CCACCUUUAUUCAAAAUCGTT against Mmp20 | -0.451
96 | GCCUACGAGGACAGUACAATT against Mst1r | 1.16
97 | GCAGGUCUAAAACUCUCAUTT against Sfmbt1 | 2.38 (active)
98 | GCACAUUUGGACAACCAAUTT against AU018091 | -0.973
99 | GGAGAAUCCUGUUUUUUGUTT against Elp4 | 0.43
100 | GGAGUCUUCUCAAUUUGACTT against Olfr1105 | -0.617
101 | GGUAUGAGAUUACCUUCACTT against 1700037H04Rik | -1.16
102 | GUGACAAUGAAAAAUGUGUTT against Clec4b1 | -2.42 (active)
103 | GCACGUAUGCUCUUUCUCATT against Pigw | -2.52 (active)
104 | GGUGGAGAUCAAACCAGAGTT against Rps15 | 1.4
105 | GCAAUUAUAACUUAGAAGGTT against Eml3 | 0.149
106 | GGCUAUGAAUAAACUUUUCTT against Olfr1016 | 0.429
107 | GGUACAGUUACGGUCAAAUTT against Zfp952 | 0.739
